High-throughput results as filed in PubChem BioAssay.
Shown are actives, neighbours in structure and some others; about 1.6% of the full set was active somewhere.
KCNQ2 enhance = potentiators of rat KCNQ2 potassium channel. Potassium voltage-gated channel subfamily KQT member 2 (Rattus norvegicus), O88943. CHO-K1 KCNQ2, FluxOR thallium flux fluorescence; hits give high values. B-score at 10 µM. actives 0.54% (n = 310,000). AID 2239, 2010;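 active means fluorescence ratio B-score at least 3 SD of library B-scores, with initial fluorescence B-score within 3 of them, cut at about 5.3 in these data; same plate scores as AID 2156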;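 further: B-score of peak minus minimum over baseline fluorescence ratio after K+ and Tl+ stimulus; positive B-score means potentiation of KCNQ2 with more thallium influx and brighter signal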
KCNQ2 inh = rat KCNQ2 potassium channel inhibitors, primary screen, cell-based, CHO-K1, FluxOR thallium flux, B-score; Potassium voltage-gated channel subfamily KQT member 2 (Rattus norvegicus), O88943; 20 min; hits give low values; B-score at 10 µM; actives 1.1% (n = 310,000);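 active means fluorescence ratio B-score at most minus 3 library SDs, with starting brightness B-score within 2 library SDs, cut at about -5.5 in these data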
Kir21 conf inh = mouse Kir2.1 channel blockers, retest, confirmation, cell-based, FluxOR thallium flux, duplicate | shares compounds with KCNQ2 enhance | actives 41% (n = 2,300) | Kir2.1-expressing cells, FluxOR thallium flux fluorescence; hits give low values | Tl flux remaining, % of negative control (hits give low values), % at 10 µM;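 active means Primary-screen hit whose thallium flux fell at least 3 control SD below untreated wells in both duplicates, with normal baseline fluorescence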;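 further: 0% = blank wells without stimulus and 100% = stimulated no-compound controls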
HEK293 ctr = parental HEK293 activity in Kir2.1 inhibitor counter-screen; shares compounds with KCNQ2 enhance; parental HEK293 cells, FluxOR thallium flux fluorescence; 0% = unstimulated blank wells; FluxOR signal as % of negative control (100 = no effect), % at 10 µM; actives 19% (n = 2,300);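 active means dye signal at least 3 control SD above or below untreated wells in both duplicates, raw fluorescence within 3, either direction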;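 further: percent is based on the flux ratio of peak minus minimum fluorescence over baseline F0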
An asterisk follows results filed as active.

Results for Fc1ccc2nc3c(nc2c1)CCCC3 ?
KCNQ2 inh: inactive

How did CN(CC(=O)Nc1c(Cl)cccc1Cl)C(=O)c1n[nH]c2ccccc12 do in these assays?
KCNQ2 enhance: 1.6; KCNQ2 inh: inactive

What do the screens show for `CCCCSc1nnc([C@@H]2CCCN2C(=O)OC(C)(C)C)o1`?
KCNQ2 inh: inactive

What do the screens show for `COCCN(C(=S)Nc1ccc(Cl)cc1OC)C1CCN(C(C)=O)CC1`?
KCNQ2 inh: inactive

Results for CCCn1c(C)nc2c(c1=O)c1nc3ccccc3nc1n2CCC1=CCCCC1 ?
KCNQ2 inh: inactive

How did O=C(N/N=C/c1cccc(Br)c1)C1CC(=O)N(c2ccccc2)C1 (stereo not given) do in these assays?
KCNQ2 inh: inactive

How did CSc1nc2c(c(=O)[nH]1)C(c1ccc(Cl)cc1)CC(=O)N2 (stereo not given) do in these assays?
KCNQ2 inh: inactive; Kir21 conf inh: inactive; HEK293 ctr: inactive

What do the screens show for `COC(=O)/C=C1\OC(c2ccccc2)=CC1=O`?
KCNQ2 enhance: -13; KCNQ2 inh: -13*; Kir21 conf inh: 54%*; HEK293 ctr: 66%*

Results for Cc1cc(NC(=O)COC(=O)CNC(=O)c2cccs2)c([N+](=O)[O-])cc1C ?
KCNQ2 inh: inactive

How did Cc1c(C)n(Cc2ccccc2)c2ccc(C(=O)OCCN(C)C)cc12 do in these assays?
KCNQ2 inh: inactive; Kir21 conf inh: 26%*; HEK293 ctr: inactive

What do the screens show for `COc1ccc(CNCc2cccc(Oc3ccccc3)c2)cc1`?
KCNQ2 enhance: 2.1; KCNQ2 inh: inactive; Kir21 conf inh: 10%*; HEK293 ctr: inactive

How did COc1ccccc1CNC(=O)CN(C)S(=O)(=O)c1ccc(F)cc1 do in these assays?
KCNQ2 enhance: 0.98; KCNQ2 inh: inactive

What do the screens show for `CC(C)C(=O)Nc1cccc(C(=O)Nc2nnc(C(C)C)s2)c1`?
KCNQ2 enhance: 0.06; KCNQ2 inh: inactive

What do the screens show for `c1ccc(-c2nc(N3CCNCC3)nc3ccccc23)cc1`?
KCNQ2 inh: inactive; Kir21 conf inh: 50%*; HEK293 ctr: inactive

Results for CCOC(=O)N1CCN(C(=O)C(=O)NN)CC1 ?
KCNQ2 enhance: 0.74; KCNQ2 inh: inactive

Results for Nc1ccc(S(=O)(=O)C(F)(F)F)cc1N ?
KCNQ2 enhance: 1.4; KCNQ2 inh: inactive

What do the screens show for `COc1cccc(N2CCc3c(C)nc4ccc(Cl)cc4c32)c1`?
KCNQ2 inh: inactive; Kir21 conf inh: 20%*; HEK293 ctr: inactive
